These results are taken from PubChem BioAssay AID743279 (National Center for Advancing Translational Sciences (NCATS), 2014).

Out of some 360,000 compounds screened, about 17,000 (4.7%) were called active. Roughly 5% stayed inconclusive and do not appear here. The sample as a whole holds a higher share of actives than the screen did. Values without a mark were called inactive. No stated cut-off is given here; in the data, active means activity change below about -50%; inconclusive means mostly about -30% to -49%; inactive means weaker than that.
On the % scale 0 is the no-effect control and ±100 the full control effect.

This test is described as follows: qHTS for Inhibitors of Inflammasome Signaling: IL-1-beta AlphaLISA Primary Screen. The following applies: THP-1 LPS/ATP IL-1B secretion, 16 h; at 57.5 µM, active compounds read low. Put shortly:
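Secreted IL-1B measured by AlphaLISA bead assay after 16 h compound exposure of THP-1 cells; compounds (final up to 57.5 uM) added 1 h before LPS (250 ng/mL) and ATP (1.25 mM) stimulation; lower signal means less secretion.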
In general terms: qHTS replaces the single test concentration by a dilution series.
Take `COc1ccc(NC(=O)C(Br)C(C)C)cc1` (stereo unspecified): the activity change is -18.5%. For `CCCC[C@@H]1CN=C(N)N1CCCC`, the activity change is 15.9%. The same measure for `CCCN(CC(=O)Nc1ccccc1C)C(=O)c1ccc(OCC(=O)N2CCOCC2)c(OCC)c1`: -6.14%. The result for `C#CCOc1ccc(/C=C2/C(=O)ON=C2C)cc1OCC` reads -87.9% (active).

As to `COc1cc(NC(=O)NCC2CCN(Cc3ccc(C)cc3)CC2)cc(OC)c1OC`, the activity change was -6.99%. Take `CC1=C(C(=O)Nc2cccc(C(=O)NCC(C)c3ccccc3)c2)SCCO1` (stereo unspecified): the activity change is 24.1%. The same measure for `CCOC(=O)/C(=C\c1ccc([N+](=O)[O-])cc1)C(=O)c1cc(C(C)=O)c(Nc2ccccc2)s1`: -116% (active). Regarding `O=C(NN=Cc1ccc2c(c1)CCC2)c1ccccc1O`, the activity change was -24.6%.

With `CCCCCCSc1ccc(-c2nc3ccc(Cl)cn3c2NCc2ccccc2)cc1`, the activity change is -8.09%. As for `COc1ccc(-c2csc(C(O)c3cccc(Cl)c3)n2)cn1` (stereo unspecified), the activity change was -7.83%. The same measure for `CCOC(=O)CCCNC(=O)COC(=O)/C=C/c1ccc2c(c1)OCO2`: -11.7%; for `CCC(=O)Nc1nc2ccccc2n1Cc1ccccc1C`: -56% (active). The result for `CCCCCCN1C[C@@H](O)[C@H](n2cc(COC(=O)c3ccccc3)nn2)C[C@@H]1c1ccc(Cl)cc1` reads 6.67%; that for `CC1=C(C(=O)N2CCOCC2)CC(CC(=O)NCCCN(C)C)C(=O)N1Cc1ccc(C(C)(C)C)cc1` (stereo unspecified), -21.9%; that for `COc1cccc(-c2nn(-c3ccccc3)cc2/C=C(\C#N)C(=O)NCCCn2ccnc2)c1`, -84% (active). For the molecule `CC1(C(=O)NS(=O)(=O)c2cccc(F)c2)CCN1C(=O)c1cccc2ccccc12` (stereo unspecified), the activity change is 21.3%. On to `COc1ccccc1NC(=O)C(CC(=O)O)Cc1cc(C)cc(C)c1` (stereo unspecified), for which the activity change was 14.1%. Regarding `CCOC(=O)/C=C/C(=O)OCC(=O)NC(c1ccccc1)c1ccccc1`, the activity change is -96.9% (active). The same measure for `COc1ccc2ccccc2c1/C=N/NC(=O)c1cc(C)[nH]n1`: 0%; for `COc1ccc(C2CC(c3cccs3)=NN2C(=O)COC(=O)c2cc3ccccc3cc2O)cc1OC` (stereo unspecified): 12.7%. For `C=CCNc1scc(-c2ccccc2)[n+]1CC=C`, the activity change is -19.1%. As to `Cc1nn(C)c(C)c1NS(=O)(=O)c1ccc(OC(F)(F)F)cc1`, the activity change was 63%. On to `CCN(CC)CCn1c2c(c(SCC(=O)Nc3ccc(C(C)C)cc3)nc1=O)CCC2`, for which the activity change is 7.71%. Regarding `Cc1ccccc1CS(=O)(=O)CC1(O)CCN(C(=O)c2cccc(C(F)(F)F)c2)CC1`, the activity change was 9.6%. As for `Cc1cc(/C=C(/C#N)C(=O)Nc2ccc(Cl)cc2)c(C)n1-c1cccnc1`, the activity change was -3.14%. The result for `CC(C)=CCc1ccc(O)c(=O)cc1C(C)C` reads 1.89%; that for `Cc1cccc(N2CCN(C(=O)/C=C/c3ccco3)CC2)c1C`, -12.5%; that for `Cc1nn(Cc2ccc(Cl)cc2)c(Cl)c1/C=N/NC(=O)c1cccnc1`, -70.6% (active). The same measure for `CC(C)N1C(=O)c2ccccc2NC(=O)C1C(=O)NCc1cccs1` (stereo unspecified): 0%; for `CCOC(=O)C1=C(C)c2ccccc2OC1(C)C(=O)OCC` (stereo unspecified): 41.5%. Turning to `O=S1(=O)CCN(Cc2ccccc2)CC1`, the activity change was -15.7%. The result for `O=C(Nc1ccc(Cl)cc1)C1Cc2c(-c3ccc4c(c3)OCO4)ccnc2O1` (stereo unspecified) reads -19.5%; that for `Cc1cccc[n+]1CC(=O)c1ccccc1`, 22.7%. On to `O=c1[nH]c(=S)[nH]c(O)c1/C=C1\C=Nc2ccccc21`, for which the activity change was -3.38%. In the case of `COc1ccc(N2c3ccccc3CN(Cc3ccccc3)[C@@H](C)[C@H]2Cc2ccc(-c3ccccc3)cc2)cc1`, the activity change was 43%. With `C=CCn1c(=N)n(CC(O)COc2ccc(OC)cc2)c2ccccc21` (stereo unspecified), the activity change was -22.5%. Turning to `CC1(C)OC(=O)C2=C(C[C@@H](C3CCCCC3)O[C@@H]2c2ccc(Cl)cc2)O1`, the activity change is 0%.

Turning to `CCn1nc(C)c(/C=N/NC(=O)Cc2ccc(Cl)cc2)c1C`, the activity change was 14.8%. The result for `COc1ccc(-n2c(-c3ccc(Cl)cc3)n[nH]c2=S)c(OC)c1` reads -15.4%; that for `COCCCN(C(=O)Cn1ncc2c(=O)oc3ccc(C)cc3c21)C(C)c1ccncc1` (stereo unspecified), 7.95%; that for `CC(=O)c1ccc(-c2cnc3c(NC=O)cc(-c4cccc(NS(C)(=O)=O)c4)cn23)cc1`, -68.2% (active). The result for `COC(=O)c1sc2[nH]c(=S)n(N)c(=O)c2c1C` reads 6.13%.

With `CCOc1ccc(NC(=O)c2ccccc2NS(C)(=O)=O)cc1`, the activity change was -7.57%. The same measure for `Cc1cc(C)cc(NS(=O)(=O)c2ccc(Oc3ncc(C(F)(F)F)cc3Cl)cc2)c1`: -75.1% (active).

Regarding `CCc1cc(C(=O)c2ccc(OC)cc2)c(NC(=O)CN2CCN(C)CC2)s1`, the activity change was -54.3% (active). With `c1ccc(Cc2ccc(OCCn3ccnc3)cc2)cc1`, the activity change was -57.5% (active). The result for `Cc1ccc(Cc2c(C)nc3nc(SCC(=O)NCCN4CCOCC4)nn3c2C)cc1` reads 7.76%.

In the case of `COc1ccc(NC(=O)CSc2nc(C)cs2)cc1`, the activity change was 15.6%. The same measure for `O=C(CSc1nc(C2CC2)nc2ccccc12)Nc1cccc(O)c1`: 2.55%. As for `COC[C@@H]1NS(=O)(=O)c2ccc(Br)cc2O[C@H]1c1ccccc1`, the activity change is 2.65%. The same measure for `N=C1C(c2nc3ccccc3[nH]2)=C(O)CN1NC(=O)c1c[nH]c2ccccc12`: 27.9%. Regarding `CCN(C[C@H]1N[C@@](CC)(C(=O)OC)[C@H]2C(=O)N(Cc3ccccc3)C(=O)[C@@H]12)S(=O)(=O)c1ccccc1`, the activity change was -2.92%. The result for `CCC(C)(C)n1nnnc1C(c1ccc(OC)c(OC)c1)N1CCN(C(=O)c2ccco2)CC1` (stereo unspecified) reads 1.37%; that for `CC1(C)Cc2ccccc2-c2nc(CN3CCOCC3)[nH]c(=O)c21`, 0%. The result for `O=c1[nH]nc(SCCS(=O)(=O)c2ccc(F)cc2)n1-c1ccccc1C(F)(F)F` reads -96.7% (active). `NC(=O)c1ccc(NC(=O)COC(=O)c2c3c(nc4ccccc24)/C(=C\c2ccc4c(c2)OCO4)CCC3)cc1`: the activity change is -3.47%.
